According to PubChem BioAssay:
A number with no mark means an inactive call. Calls of active or inactive are those of the source. Cut-off read from the data, not from the text of the source: active = inhibition above about 44%; inactive = the rest.

What follows are compounds tested against Steroidogenic factor 1 (Homo sapiens) (UniProt Q13285) (assay: SF1 (NR5A1) inverse agonists, counter-screen for LRH-1 inverse agonist project, cell-based, luminescence, high throughput (AID 651614;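 note: cells cotransfected with StAR promoter reporter and SF1 expression vector; 0% = vehicle on cells with receptor and 100% = vehicle on cells lacking receptor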)). Conditions: cell-based SF1 luciferase reporter, at 3.6 µM, hits give high values.
Steroidogenic factor 1 (Homo sapiens), sequence (Q13285 whole entry, looked up): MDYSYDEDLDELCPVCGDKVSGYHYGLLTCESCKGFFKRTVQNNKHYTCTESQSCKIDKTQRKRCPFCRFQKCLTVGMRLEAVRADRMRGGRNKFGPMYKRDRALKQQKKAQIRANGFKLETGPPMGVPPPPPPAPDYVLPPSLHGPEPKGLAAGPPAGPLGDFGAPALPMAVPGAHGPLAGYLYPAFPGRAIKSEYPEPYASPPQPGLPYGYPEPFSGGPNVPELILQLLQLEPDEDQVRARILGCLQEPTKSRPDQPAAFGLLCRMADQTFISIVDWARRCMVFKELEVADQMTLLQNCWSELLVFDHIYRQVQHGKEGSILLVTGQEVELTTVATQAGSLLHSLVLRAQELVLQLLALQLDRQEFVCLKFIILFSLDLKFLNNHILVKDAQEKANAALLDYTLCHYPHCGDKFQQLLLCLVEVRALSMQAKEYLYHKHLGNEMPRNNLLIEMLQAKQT

Row | Structure (SMILES) | inhibition
1 | Cc1c(Cl)cccc1NC(=O)CS(=O)(=O)c1ccccc1 | 55.5% (active)
2 | COc1ccc(OCCNC(=O)C2(C)CCN2Cc2ccc(SC)cc2)cc1 (centres undefined) | 45.9% (active)
3 | CCOc1ccc(Br)cc1C1=NN(C(C)=O)C(c2ccc([N+](=O)[O-])s2)O1 (centres undefined) | 63.2% (active)
4 | Oc1cccc(Nc2nc(N3CCOCC3)nc(N3CCOCC3)n2)c1 | 21.6%
5 | CCN(CC)C1=CC(=O)OC12CCCCC2 | 48.7% (active)
6 | O=C(NCc1cccc(C(F)(F)F)c1)c1cc(-c2ccccc2)nn1CC1CC(c2cccnc2)=NO1 (centres undefined) | 32.1%
7 | O=C(Nc1ccc2oc(-c3ccccc3F)nc2c1)c1ccc([N+](=O)[O-])o1 | 56% (active)
8 | Cc1cc(OCC(=O)Nc2ccc(OCc3ccccc3)cc2)nc(C(C)C)n1 | 32.4%
9 | Cc1onc(-c2ccccc2Cl)c1C(=O)O/N=C(\N)c1ccc([N+](=O)[O-])o1 | 62.5% (active)
10 | O=C(c1ccccc1)N1CCN(c2ccc([N+](=O)[O-])c(N3CCOCC3)c2)CC1 | 34.7%
11 | COCCNc1ncnc2c1ncn2[C@H]1CN(CCc2ccccc2)C[C@@H](CO)O1 | 24.9%
12 | C=CCNc1sc(C(=O)c2ccccc2)c(N)c1C#N | 47.7% (active)
13 | COc1ccc(CNC(=O)O[C@@H]2C[C@H]3C(=O)N(c4ccccc4)C(=O)[C@H]3[C@@]3(CN(S(=O)(=O)c4ccc(C)cc4)C[C@H]3C)[C@@H]2O)cc1OC | 13.8%
14 | COC(=O)c1ccc([C@H](NC(=O)c2ccco2)[C@]2(C)C[C@H]2C2CCCCC2)cc1 | 21.1%
